From PubChem BioAssay (NCATS)

Assay: qHTS profiling of the MIPE4 collection as inhibitors of Plasmodium falciparum (DD2) proliferation (Rep 2) (AID 743346)
Details: P. falciparum Dd2 in erythrocytes, SYBR Green DNA, 72 h; at 28.5 µM unless noted
Procedure, shortened: (§1)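 Parasite DNA was quantified by SYBR Green I fluorescence (ex 485, em 535 nm) after overnight lysis in saponin/Triton buffer at room temperature. Cultures at 0.3% parasitemia and 2.5% hematocrit were first exposed to compound for 72 h at 37 C; signals were normalised to artemisinin (0.29 uM) and vehicle wells.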

Q: With `CC(C)Oc1ccc(C(=O)N[C@H](CNC(=O)CN(C)C)Cc2ccc(-c3cn4cccc([C@H](C)O)c4n3)cc2)cc1Cl` as the compound, how does the parasite growth, % of control (lower = inhibition) read?
A: 12.6%

Q: For `c1cc(N[C@@H]2CCNC2)nc(-c2cnc3ccc(-c4cn[nH]c4)cn23)c1`, which parasite growth, % of control (lower = inhibition) is on record?
A: 9.64%

Q: Which parasite growth, % of control (lower = inhibition) does the source give for `Nc1ccc(C(=O)Nc2cccc(-c3nc(N4CCOCC4)c4oc5ncccc5c4n3)c2)cn1` here?
A: 9.55%

Q: For `CC[C@H]1OC(=O)[C@H](C)[C@@H](O[C@H]2C[C@@](C)(OC)[C@@H](O)[C@H](C)O2)[C@H](C)[C@@H](O[C@@H]2O[C@@H](C)C[C@H](N(C)C)[C@@H]2O)[C@](C)(O)C[C@@H](C)C(=O)[C@H](C)[C@@H](O)[C@]1(C)O`, which parasite growth, % of control (lower = inhibition) is on record?
A: 47.1%

Q: With `O=C(NCc1ccccc1)[C@H](Cc1ccccc1)NC(=O)[C@@H]1O[C@@H]1C(=O)NCCc1ccc(O)cc1` as the compound, how does the parasite growth, % of control (lower = inhibition) read?
A: 16.7%

Q: For `C#CCC(Cc1cnc2nc(N)nc(N)c2n1)c1ccc(C(=O)N[C@@H](CCC(=O)O)C(=O)O)cc1` (some centres undefined), which parasite growth, % of control (lower = inhibition) is on record?
A: 9.31%

Q: With `COc1ccc(C=Cc2cc(OC)c(OC)c(OC)c2)cc1NC(=O)[C@H](N)CO` as the compound, how does the parasite growth, % of control (lower = inhibition) read?
A: 79.9%

Q: With `CC(C)(N)c1ccc(-c2nc3ccccc3nc2-c2ccccc2)cc1` as the compound, how does the parasite growth, % of control (lower = inhibition) read?
A: 26.5%

Q: Which parasite growth, % of control (lower = inhibition) does the source give for `C[C@](Cc1c[nH]c2ccccc12)(NC(=O)OC1C2CC3CC(C2)CC1C3)C(=O)NC[C@H](NC(=O)CCC(=O)O)c1ccccc1` (some centres undefined) here?
A: 30.8%

Q: Which parasite growth, % of control (lower = inhibition) does the source give for `COc1cc(C)c(C=CC(C)=CC=CC(C)=CC(=O)O)c(C)c1C` here?
A: 85.9%

Assay: qHTS profiling of the MIPE4 collection as inhibitors of Plasmodium falciparum (HB3) proliferation (AID 743347);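 note: plate controls were DMSO vehicle wells for no effect and artemisinin wells for full effect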
Details: P. falciparum HB3 in erythrocytes, SYBR Green DNA, 72 h; at 28.5 µM unless noted
Procedure, shortened: as §1

Q: For `Nc1nc(=O)n([C@H]2C[C@H](O)[C@@H](CO)O2)cc1F`, which growth, % of control is on record?
A: 107%

Q: Which growth, % of control does the source give for `N#Cc1c(C2CCNCC2)cc(-c2c(O)cccc2OCC2CC2)nc1N` here?
A: 5.66%

Q: With `Oc1cc2c(cc1O)C1c3ccc(O)c(O)c3OCC1(O)C2` (centres undefined) as the compound, how does the growth, % of control read?
A: 9.94%

Q: With `CN[C@@H]1C[C@H]2O[C@@](C)([C@H]1OC)n1c3ccccc3c3c4c(c5c6ccccc6n2c5c31)C(=O)N[C@H]4O` as the compound, how does the growth, % of control read?
A: 3.74%

Q: With `NC(=O)Nc1cc(-c2ccc(CN3CCOCC3)cc2)sc1C(N)=O` as the compound, how does the growth, % of control read?
A: 33.4%

Q: Which growth, % of control does the source give for `FC(F)(F)c1ccc(Nc2nc3ccc(Oc4ccnc(-c5ncc(C(F)(F)F)[nH]5)c4)cc3[nH]2)cc1` here?
A: 7.1%

Q: Which growth, % of control does the source give for `COC(=O)[C@@H]1CC2=CC(=O)CC[C@]2(C)[C@@]23O[C@@H]2C[C@@]2(C)[C@H](CC[C@@]24CCC(=O)O4)[C@@H]13` here?
A: 49.1%

Q: Which growth, % of control does the source give for `COc1ccc(S(=O)(=O)Nc2cc(-c3c(O)ccc4ccccc34)c(O)c3ccccc23)cc1` here?
A: 49.9%

Q: Which growth, % of control does the source give for `Cc1cc(C(=O)NOCCO)c(Nc2ccc(I)cc2F)n(C)c1=O` here?
A: 66.5%

Q: For `CC(C)(C)[C@H](NC(=O)c1ccc(N)c(Cl)c1)C(=O)N1CCC[C@@H]1C(=O)N[C@H](C#N)CC(=O)O`, which growth, % of control is on record?
A: 588% [at 3.19 µM]

Q: With `O=C1NCCc2[nH]c(-c3ccncc3)cc21` as the compound, how does the growth, % of control read?
A: 5.62%

Q: Which growth, % of control does the source give for `COc1ccnc2[nH]cc(C(=O)C(=O)N3CCN(C(=O)c4ccccc4)C[C@@H]3C)c12` here?
A: 99.1%

Q: With `CCC[C@H]1C[C@H](C(=O)N[C@@H]([C@@H]2O[C@@H](SC)[C@@H](O)[C@@H](O)[C@@H]2O)[C@H](C)Cl)N(C)C1` as the compound, how does the growth, % of control read?
A: 25.3%

Q: With `CC(C)(O)CC[C@@H](O)[C@](C)(O)[C@H]1CC[C@@]2(O)C3=CC(=O)[C@@H]4C[C@@H](O)[C@@H](O)C[C@]4(C)[C@@H]3CC[C@]12C` as the compound, how does the growth, % of control read?
A: 674%

Q: For `CC(C)C[C@H](NC(=O)[C@@H](NC(=O)c1cccc(-c2ccccc2)n1)[C@@H](C)O)B(O)O`, which growth, % of control is on record?
A: 3.76%

Q: With `CON=C(C(=O)N[C@@H]1C(=O)N2C(C(=O)O)=C(CSC(=O)c3ccco3)CS[C@H]12)c1csc(N)n1` as the compound, how does the growth, % of control read?
A: 53.4%

Q: Which growth, % of control does the source give for `CCN(C(=O)c1c(O)c2c(Cl)cccc2n(C)c1=O)c1ccccc1` here?
A: 102%

Q: Which growth, % of control does the source give for `C[C@H]1[C@@H](OC(=O)CCC(=O)O)O[C@@H]2O[C@@]3(C)CC[C@@H]4[C@H](C)CC[C@@H]1[C@@]24OO3` here?
A: 8.92%

Q: For `Cn1cc(C[C@@H](N)C(=O)O)c2ccccc21`, which growth, % of control is on record?
A: 98.8% [at 9.64 µM]

Q: For `COc1cc([C@@H]2c3cc4c(cc3[C@@H](O[C@@H]3O[C@@H]5CO[C@@H](c6cccs6)O[C@@H]5[C@H](O)[C@@H]3O)[C@H]3COC(=O)[C@H]23)OCO4)cc(OC)c1O`, which growth, % of control is on record?
A: 5.8%

Q: With `Cc1coc2c1C(=O)C(=O)c1c-2ccc2c(C)cccc12` as the compound, how does the growth, % of control read?
A: 3.19%

Q: With `C=C(C)[C@@H]1CC[C@]2(C)CC[C@]3(C)[C@H](CC[C@@H]4[C@@]5(C)CC[C@H](O)C(C)(C)[C@H]5CC[C@]43C)[C@@H]12` as the compound, how does the growth, % of control read?
A: 37.4%

Q: With `CC(=O)N[C@@H]1[C@H](O[C@@H]2c3ccc(c(Cl)c3)Oc3cc4cc(c3O[C@H]3O[C@H](CO)[C@@H](O)[C@H](O)[C@H]3NC(=O)CCCCCCCC(C)C)Oc3ccc(cc3Cl)C[C@H]3NC(=O)[C@H](N)c5ccc(O)c(c5)Oc5cc(O)cc(c5)[C@H](NC3=O)C(=O)N[C@H]4C(=O)N[C@H]3C(=O)N[C@@H]2C(=O)N[C@@H](C(=O)O)c2cc(O)cc(O[C@H]4O[C@H](CO)[C@@H](O)[C@H](O)[C@H]4O)c2-c2cc3ccc2O)O[C@H](CO)[C@@H](O)[C@@H]1O` as the compound, how does the growth, % of control read?
A: 675%

Q: Which growth, % of control does the source give for `CC(=O)NCC(=O)N1[C@H]2CC[C@H]1c1cc(Nc3ncc(C(F)(F)F)c(NC4CCC4)n3)ccc12` here?
A: 6.85%

Q: For `CN1C(C(=O)Nc2ccccn2)=C(O)c2sc(Cl)cc2S1(=O)=O`, which growth, % of control is on record?
A: 69.3%

Q: For `CCOC(=O)N1CCN([N+]([O-])=NOc2ccc([N+](=O)[O-])cc2C#N)CC1`, which growth, % of control is on record?
A: 19.1%

Q: For `O=C1NC(O)CCN1[C@@H]1O[C@H](CO)[C@H](O)[C@H]1O` (some centres undefined), which growth, % of control is on record?
A: 59.2%

Q: For `CC(C)(O)[C@H]1CC[C@@](C)([C@H]2[C@@H](O)C[C@@]3(C)[C@@H]4C[C@H](O[C@@H]5O[C@H](CO)[C@@H](O)[C@H](O)[C@@H]5O)[C@H]5C(C)(C)[C@@H](O[C@@H]6OC[C@@H](O)[C@H](O)[C@@H]6O)CC[C@@]56C[C@@]46CC[C@]23C)O1`, which growth, % of control is on record?
A: 81.9%

Q: With `C[C@@H]1CC[C@@]2(OC1)OC1CC3C4CC=C5CC(O)CCC5(C)C4CCC3(C)C1[C@@H]2C` (some centres undefined) as the compound, how does the growth, % of control read?
A: 99.7%

Q: With `CC(C)Oc1ccc(C(=O)N[C@H](CNC(=O)CN(C)C)Cc2ccc(-c3cn4cccc([C@H](C)O)c4n3)cc2)cc1Cl` as the compound, how does the growth, % of control read?
A: 5.09%

Q: For `c1cc(N[C@@H]2CCNC2)nc(-c2cnc3ccc(-c4cn[nH]c4)cn23)c1`, which growth, % of control is on record?
A: 3.77%

Q: With `Nc1ccc(C(=O)Nc2cccc(-c3nc(N4CCOCC4)c4oc5ncccc5c4n3)c2)cn1` as the compound, how does the growth, % of control read?
A: 2.51%

Q: Which growth, % of control does the source give for `CC[C@H]1OC(=O)[C@H](C)[C@@H](O[C@H]2C[C@@](C)(OC)[C@@H](O)[C@H](C)O2)[C@H](C)[C@@H](O[C@@H]2O[C@@H](C)C[C@H](N(C)C)[C@@H]2O)[C@](C)(O)C[C@@H](C)C(=O)[C@H](C)[C@@H](O)[C@]1(C)O` here?
A: 82.4%

Q: For `O=C(NCc1ccccc1)[C@H](Cc1ccccc1)NC(=O)[C@@H]1O[C@@H]1C(=O)NCCc1ccc(O)cc1`, which growth, % of control is on record?
A: 33.6%

Q: With `C#CCC(Cc1cnc2nc(N)nc(N)c2n1)c1ccc(C(=O)N[C@@H](CCC(=O)O)C(=O)O)cc1` (some centres undefined) as the compound, how does the growth, % of control read?
A: 18%

Q: With `COc1ccc(C=Cc2cc(OC)c(OC)c(OC)c2)cc1NC(=O)[C@H](N)CO` as the compound, how does the growth, % of control read?
A: 85.5%

Q: With `CC(C)(N)c1ccc(-c2nc3ccccc3nc2-c2ccccc2)cc1` as the compound, how does the growth, % of control read?
A: 18.5%

Q: Which growth, % of control does the source give for `C[C@](Cc1c[nH]c2ccccc12)(NC(=O)OC1C2CC3CC(C2)CC1C3)C(=O)NC[C@H](NC(=O)CCC(=O)O)c1ccccc1` (some centres undefined) here?
A: 10.5%

Q: For `COc1cc(C)c(C=CC(C)=CC=CC(C)=CC(=O)O)c(C)c1C`, which growth, % of control is on record?
A: 83.1%
